According to PubChem BioAssay AID1159580 (chemical genetic matrix, 2015):
The whole screen tested about 5,500 compounds, of which about 2,000 (36%) were called active. Roughly 18% stayed inconclusive and do not appear here. No stated cut-off is given here; in the data, active means normalized growth mostly below about 0.91 (no sharp cut-off); inconclusive means no clear call, values can overlap the other calls; inactive means mostly above about 0.92. Some of the results follow.

Experiment: chemical genetic growth profiling, strain panel (AID 1159580);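 further: tested at 20 µM; growth read once vehicle control cultures reached saturation at 30 °C; 1 = growth at the plate median or of vehicle wells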
Settings: growth OD
[1] = S. cerevisiae deletion strains, locus YDL101C, strain DUN1, stronger effect = lower value
[2] = S. cerevisiae deletion strains, locus YHR030C, strain SLT2, stronger effect = lower value

Measured: normalized growth

CC(C)(C)C1=NN(c2nc3ccc(Cl)cc3s2)C(=O)C1
inactive: S. cerevisiae deletion strains, locus YDR226W, strain ADK1, stronger effect = lower value 0.898
active: S. cerevisiae deletion strains, locus YAR019C, strain CDC15, stronger effect = lower value 0.484 | S. cerevisiae deletion strains, locus YBL105C, strain PKC1, stronger effect = lower value 0.0905 | S. cerevisiae deletion strains, locus YBR135W, strain CKS1, stronger effect = lower value 0.0897 | S. cerevisiae deletion strains, locus YBR136W, strain MEC1, stronger effect = lower value 0.102 | S. cerevisiae deletion strains, locus YBR160W, strain CDC28, stronger effect = lower value 0.111 | S. cerevisiae deletion strains, locus YDL017W, strain CDC7, stronger effect = lower value 0.0926 | S. cerevisiae deletion strains, locus YDL028C, strain MPS1, stronger effect = lower value 0.105 | [1] 0.496 | S. cerevisiae deletion strains, locus YDL108W, strain KIN28, stronger effect = lower value 0.516 | S. cerevisiae deletion strains, locus YDL132W, strain cdc53, stronger effect = lower value 0.436 | S. cerevisiae deletion strains, locus YDL214C, strain PRR2, stronger effect = lower value 0.104 | S. cerevisiae deletion strains, locus YDR052C, strain DBF4, stronger effect = lower value 0.116 | S. cerevisiae deletion strains, locus YDR054C, strain cdc34, stronger effect = lower value 0.225 | S. cerevisiae deletion strains, locus YDR477W, strain SNF1, stronger effect = lower value 0.11 | S. cerevisiae deletion strains, locus YER123W, strain YCK3, stronger effect = lower value 0.0976 | S. cerevisiae deletion strains, locus YER133W, strain GLC7, stronger effect = lower value 0.11 | S. cerevisiae deletion strains, locus YFL009W, strain cdc4, stronger effect = lower value 0.11 | S. cerevisiae deletion strains, locus YFL029C, strain CAK1, stronger effect = lower value 0.0958 | S. cerevisiae deletion strains, locus YFR003C, strain YPI1, stronger effect = lower value 0.0998 | S. cerevisiae deletion strains, locus YFR019W, strain FAB1, stronger effect = lower value 0.109 | S. cerevisiae deletion strains, locus YFR028C, strain CDC14, stronger effect = lower value 0.101 | S. cerevisiae deletion strains, locus YGR040W, strain KSS1, stronger effect = lower value 0.121 | S. cerevisiae deletion strains, locus YGR052W, strain FMP48, stronger effect = lower value 0.114 | S. cerevisiae deletion strains, locus YGR092W, strain DBF2, stronger effect = lower value 0.0994 | [2] 0.106 | S. cerevisiae deletion strains, locus YHR079C, strain IRE1, stronger effect = lower value 0.111 | S. cerevisiae deletion strains, locus YHR082C, strain KSP1, stronger effect = lower value 0.121 | S. cerevisiae deletion strains, locus YHR205W, strain SCH9, stronger effect = lower value 0.00427 | S. cerevisiae deletion strains, locus YIL147C, strain SLN1, stronger effect = lower value 0.104 | S. cerevisiae deletion strains, locus YJL095W, strain BCK1, stronger effect = lower value 0.104 | S. cerevisiae deletion strains, locus YJL128C, strain PBS2, stronger effect = lower value 0.103 | S. cerevisiae deletion strains, locus YJL157C, strain FAR1, stronger effect = lower value 0.101 | S. cerevisiae deletion strains, locus YJR016C, strain ILV3, stronger effect = lower value 0.118 | S. cerevisiae deletion strains, locus YJR066W, strain TOR1 (second series), stronger effect = lower value 0.0988 | S. cerevisiae deletion strains, locus YJR066W, strain TOR1, stronger effect = lower value 0.108 | S. cerevisiae deletion strains, locus YKL048C, strain ELM1, stronger effect = lower value 0.119 | S. cerevisiae deletion strains, locus YKL067W, strain YNK1, stronger effect = lower value 0.144 | S. cerevisiae deletion strains, locus YKL101W, strain HSL1, stronger effect = lower value 0.0952 | S. cerevisiae deletion strains, locus YKL193C, strain SDS22, stronger effect = lower value 0.093 | S. cerevisiae deletion strains, locus YKL203C, strain TOR2, stronger effect = lower value 0.1 | S. cerevisiae deletion strains, locus YLR113W, strain HOG1, stronger effect = lower value 0.14 | S. cerevisiae deletion strains, locus YLR133W, strain CKI1, stronger effect = lower value 0.107 | S. cerevisiae deletion strains, locus YLR403W, strain SFP1, stronger effect = lower value 0.00206 | S. cerevisiae deletion strains, locus YML070W, strain DAK1, stronger effect = lower value 0.1 | S. cerevisiae deletion strains, locus YMR001C, strain CDC5, stronger effect = lower value 0.15 | S. cerevisiae deletion strains, locus YMR205C, strain PFK2 (second series), stronger effect = lower value 0.0849 | S. cerevisiae deletion strains, locus YMR277W, strain FCP1, stronger effect = lower value 0.262 | S. cerevisiae deletion strains, locus YNL006W, strain LST8, stronger effect = lower value 0.12 | S. cerevisiae deletion strains, locus YNL020C, strain ARK1, stronger effect = lower value 0.107 | S. cerevisiae deletion strains, locus YNL161W, strain CBK1, stronger effect = lower value 0.429 | S. cerevisiae deletion strains, locus YNL183C, strain NPR1, stronger effect = lower value 0.105 | S. cerevisiae deletion strains, locus YNL207W, strain RIO2, stronger effect = lower value 0.179 | S. cerevisiae deletion strains, locus YNL222W, strain SSU72, stronger effect = lower value 0.504 | S. cerevisiae deletion strains, locus YNL307C, strain MCK1 (second series), stronger effect = lower value 0.107 | S. cerevisiae deletion strains, locus YOL078W, strain AVO1, stronger effect = lower value 0.0851 | S. cerevisiae deletion strains, locus YOL136C, strain PFK27, stronger effect = lower value 0.111 | S. cerevisiae deletion strains, locus YOR061W, strain CKA2, stronger effect = lower value 0.0975 | S. cerevisiae deletion strains, locus YOR119C, strain RIO1, stronger effect = lower value 0.114 | S. cerevisiae deletion strains, locus YOR231W, strain MKK1, stronger effect = lower value 0.104 | S. cerevisiae deletion strains, locus YOR329C, strain SCD5, stronger effect = lower value 0.299 | S. cerevisiae deletion strains, locus YPL031C, strain PHO85, stronger effect = lower value 0.0965 | S. cerevisiae deletion strains, locus YPL153C, strain RAD53, stronger effect = lower value 0.0988 | S. cerevisiae deletion strains, locus YPL204W, strain HRR25, stronger effect = lower value 0.11 | S. cerevisiae deletion strains, locus YPL209C, strain IPL1, stronger effect = lower value 0.0986 | S. cerevisiae deletion strains, locus YPL256C, strain CLN2, stronger effect = lower value 0.121 | S. cerevisiae deletion strains, locus YPR025C, strain CCL1, stronger effect = lower value 0.124 | S. cerevisiae deletion strains, locus YPR106W, strain ISR1, stronger effect = lower value 0.199 | S. cerevisiae deletion strains, locus YPR111W, strain DBF20, stronger effect = lower value 0.463 | S. cerevisiae deletion strains, strain NNK1, stronger effect = lower value 0.106 | S. cerevisiae deletion strains, strain TSCII, stronger effect = lower value 0.48

CC(C)(C)NC(=O)N1CCN(c2nc3ccc(Cl)cc3s2)CC1
inactive: S. cerevisiae deletion strains, locus YAL013W, strain DEP1, stronger effect = lower value 0.952 | S. cerevisiae deletion strains, locus YBR229C, strain ROT2, stronger effect = lower value 0.979 | [1] 1 | S. cerevisiae deletion strains, locus YDR150W, strain NUM1, stronger effect = lower value 0.966 | S. cerevisiae deletion strains, locus YEL061C, strain CIN8, stronger effect = lower value 0.943 | S. cerevisiae deletion strains, locus YGR078C, strain PAC10, stronger effect = lower value 0.962 | S. cerevisiae deletion strains, locus YHR087W, strain rtc3, stronger effect = lower value 0.967 | S. cerevisiae deletion strains, locus YJR043C, strain POL32, stronger effect = lower value 0.976 | S. cerevisiae deletion strains, locus YJR075W, strain HOC1, stronger effect = lower value 0.981 | S. cerevisiae deletion strains, locus YKL190W, strain CNB1, stronger effect = lower value 0.993 | S. cerevisiae deletion strains, locus YLR039C, strain RIC1, stronger effect = lower value 0.82 | S. cerevisiae deletion strains, locus YLR058C, strain SHM2 (second series), stronger effect = lower value 1.02 | S. cerevisiae deletion strains, locus YLR262C, strain YPT6, stronger effect = lower value 0.913 | S. cerevisiae deletion strains, locus YML094W, strain GIM5, stronger effect = lower value 0.908 | S. cerevisiae deletion strains, locus YMR219W, strain ESC1, stronger effect = lower value 1 | S. cerevisiae deletion strains, locus YMR263W, strain SAP30, stronger effect = lower value 0.992 | S. cerevisiae deletion strains, locus YNL153C, strain GIM3, stronger effect = lower value 0.943 | S. cerevisiae deletion strains, locus YNL322C, strain KRE1, stronger effect = lower value 1.03 | S. cerevisiae deletion strains, locus YNR030W, strain Alg12, stronger effect = lower value 0.902 | S. cerevisiae deletion strains, locus YOL006C, strain TOP1, stronger effect = lower value 0.739 | S. cerevisiae deletion strains, locus YPL055C, strain LGE1, stronger effect = lower value 0.928 | S. cerevisiae deletion strains, locus YPR135W, strain CTF4, stronger effect = lower value 0.662 | S. cerevisiae strains, strain wild type, stronger effect = lower value 0.97
active: [2] 0.339 | S. cerevisiae deletion strains, locus YLR085C, strain ARP6, stronger effect = lower value 0.552 | S. cerevisiae deletion strains, locus YNL298W, strain CLA4 (second series), stronger effect = lower value 0.831 | S. cerevisiae deletion strains, locus YPL241C, strain CIN2, stronger effect = lower value 0.856
